Whole data set: some 81,000 sequences, median “one-hybrid fitness for binding NBS DNA” near -0.1, cut for the highest 2% near 0.36. This is one part of a sample in which the highest values are shown more often than they occur.
B1: Caulobacter ParB omega fusion; a variant is named by its letters at X, in order, B8GW30 (parent)
chain: MESVVVGEPGMSEGRRGLGRGLSALLGEVDAAPAQAPGEQLGGSREAPIEILQRNPDQPRRTFREEDLEDLSNSIREKGVLQPILVRPSPDTAGEYQIVAGERAWRAAQRAGLKTVPIMVRELDDLAVLEIGIIENVQRADLNVLEEALSYKVLMEKFERTQENIAQTIGKSXSHVANXMRLLXLPDEVQSYLVSGELTAXHARAIAAAADPVALAKQIIEGGLSVRETEALARKAPNLSAGKSKGGRPPRVKDTDTQALESDLSSVLGLDVSIDHRGSTGTLTITYATLEQLDDLCNRLTRGI

Variants of: B1
Test: one-hybrid fitness for binding NBS DNA (the Noc-binding site; scaled: cognate 1, non-cognate 0); higher = stronger binding
Conditions: with NBS DNA site
Procedure, shortened: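 Bacterial one-hybrid selection in E. coli USO rpoZ- hisB- pyrF- with a HIS3 reporter carrying the site 19 bp from the promoter, screening Caulobacter ParB libraries with four specificity codons randomised (NNS). Cells grew 48 hours at 37°C on M9-minus-histidine plus 0.1 mM IPTG and 5 mM 3-AT. Plasmids before and after selection were Illumina-sequenced, three replicate libraries pooled, and variants under 10 reads dropped. Fitness is the log change in variant-to-wild-type read ratio, rescaled to cognate 1, non-cognate 0.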

one-hybrid fitness for binding NBS DNA, 0.541:
KTRR

one-hybrid fitness for binding NBS DNA, 0.418:
QTPT

one-hybrid fitness for binding NBS DNA, 0.47:
KKRR

one-hybrid fitness for binding NBS DNA, 0.522:
QTIT

one-hybrid fitness for binding NBS DNA, 0.287:
QLIT

one-hybrid fitness for binding NBS DNA, 0.598:
RMKS

one-hybrid fitness for binding NBS DNA, 0.29:
RMVS

one-hybrid fitness for binding NBS DNA, 1.03:
QHKR

one-hybrid fitness for binding NBS DNA, 0.416:
DCRR
KQRR

one-hybrid fitness for binding NBS DNA, 0.296:
QTHM

one-hybrid fitness for binding NBS DNA, 0.398:
KMRR

one-hybrid fitness for binding NBS DNA, 0.343:
KSRR

one-hybrid fitness for binding NBS DNA, 0.742:
QCHR

one-hybrid fitness for binding NBS DNA, ≤ 0.2:
QSHD
QPHR
QIHD
QIHC
QSHP
QLFV
PASW
QHPW
TKDT
KAAR
VHKI
VRNY
SPES
PIPY
DLRT
HALK
LKPH
ECKC
PADW
EYHR
CRTW
QTPH
QTPP
QPPT
RCQW
IHRR
DHKR
QHVP
LTLF
YIRF
KAST
GTAV
KKYR
KTYR
DSRR
KKDR
KTDR
KMYR
KMDR
DPRR
QEHI
GLEC
KISR
NLTF
IPIE
AYRA
LADD
DHMR
RSEM
KIPV
AVRD
ISPK
CECG
HLGA
NQRR
KHQR
KHYR
KPRR
KQYR
PLRA
YGEG
NPWT
YGMG
ETAK
RFQF
NMWY
NYHG
ANWC
AQQE
RPKH
RMKP
RMKN
RMKD

one-hybrid fitness for binding NBS DNA, 0.379:
QHVR

one-hybrid fitness for binding NBS DNA, 0.367:
KHRR

one-hybrid fitness for binding NBS DNA, 0.202:
NHKR

one-hybrid fitness for binding NBS DNA, 0.382:
QCPT

one-hybrid fitness for binding NBS DNA, 0.402:
RMKH

one-hybrid fitness for binding NBS DNA, 0.46:
KCRR

one-hybrid fitness for binding NBS DNA, 0.403:
RCKH

one-hybrid fitness for binding NBS DNA, 0.291:
QAIT

one-hybrid fitness for binding NBS DNA, 0.493:
QIHR

one-hybrid fitness for binding NBS DNA, 0.221:
QHVS

one-hybrid fitness for binding NBS DNA, 0.357:
RSKH

one-hybrid fitness for binding NBS DNA, 0.877:
QTHR

one-hybrid fitness for binding NBS DNA, 0.276:
QSPT

one-hybrid fitness for binding NBS DNA, 0.293:
QTHK
